About 1,300 (0.34%) of roughly 380,000 compounds were called active. This excerpt belongs to a sample that is enriched for actives. Unmarked numbers belong to inactive results.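 How the source made its calls: active means drop in luminescence signal, shown as inhibition above about 50% in the replicate tests (limit read from the data, passing the limit was not always enough); inconclusive means probably only some replicates passing the limit; inactive means the rest.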

One may read the inhibition as the relative decrease from the control value, in per cent.

The test system of this test is Drosophila bursicon receptor LGR2 (rickets). The test can be described thus: LGR2 cAMP reporter signal reduction – cell-based, HEK293, CRE-luciferase reporter, bursicon stimulation, primary screen (AID 720647).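 Further: agonist challenge used bursicon conditioned medium at about half maximal strength.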 To be noted: bursicon-stimulated, 4 h, at 9.99 µM, hits give high values. Background: A reporter such as luciferase makes a cellular process visible.
On to `COc1cncc(-c2cnc3sc(NCCc4ccccn4)nn23)c1`, for which the inhibition is 20.8%.

In the case of `CCCC(=O)N1CCC2(CC1)CN(C(=O)C1CCCCC1)[C@@H](CO)c1[nH]c3cc(OC)ccc3c12`, the inhibition is -2.6%. For the compound `N#C[C@@H]1[C@@H](c2ccc(C3=CCCCC3)cc2)[C@@H](CO)N1C(=O)c1cccc(F)c1`, the inhibition was 7.91%. The result for `COc1cccc(-c2ccc3c(c2)O[C@H](CN(C)C(=O)C2CCOCC2)[C@H](C)CN([C@H](C)CO)S3(=O)=O)c1` reads -17.4%; that for `C[C@@H]1CCCCO[C@H](CN(C)S(=O)(=O)c2cn(C)cn2)[C@H](C)CN([C@H](C)CO)C(=O)c2cc(N(C)C)ccc2O1`, 10.5%; that for `COCC(=O)N1[C@H](CNC(=O)c2ccccn2)[C@H](c2ccccc2)[C@@H]1CO`, 0.589%. As to `COC(=O)N(C)C[C@H]1OCc2ccccc2-c2ccccc2C(=O)N([C@@H](C)CO)C[C@H]1C`, the inhibition was 2.52%.

For `Cc1cc(C(=O)COC(=O)C2CC2)c(C)n1-c1ccc(F)cc1`, the inhibition was 81.6% (active). Take `O=S(=O)(Nc1ccc(O)c2ccccc12)c1ccc(OC(F)(F)F)cc1`: the inhibition is 58.8% (active). The result for `C[C@@H]1CN([C@H](C)CO)C(=O)CCCn2cc(nn2)CO[C@@H]1CN(C)Cc1ccc2cccnc2c1` reads -3.97%; that for `CCn1cc(/C=C(\NC(=O)c2ccc(C)cc2)C(=O)NCCN2CCOCC2)c2ccccc21`, -9.89%; that for `COc1ccc(S(=O)(=O)N[C@H]2C=C[C@@H](CC(=O)O)O[C@@H]2CO)cc1`, 14.6%.

On to `O=C(C1CCCCC1)N1[C@H](CO)[C@@H](c2ccccc2)C12CN(Cc1cccc(Cl)c1)C2`, for which the inhibition is 1.64%. Next, `C[C@@H]1CN([C@@H](C)CO)C(=O)c2cc(NC(=O)Cc3ccccc3)ccc2O[C@H]1CN(C)CC1CC1`: -1.21%. Next, `C=CCn1c(C)cc(C2=NNC(=NCC)SC2)c1C`: 84.5% (active).

Turning to `COC(=O)Nc1ncc(CN2C(=O)c3ccccc3C2=O)s1`, the inhibition was -22.5%. The result for `CCCC(=O)Nc1ccc2c(c1)C(=O)N(C)C[C@H](OC)[C@H](C)CN(C(=O)c1ccccn1)[C@H](C)CO2` reads 14%.

Turning to `Cc1nc(NC(=O)c2ccc3c(c2)OCCO3)ccc1Br`, the inhibition is -47%. Next, `Cc1cc(C(=O)COc2ccccc2Cl)c(C)n1C1CC1`: -70%; `O=C1c2ccccc2C(Nc2ccc3c(c2)OCCO3)N1Cc1ccco1` (configuration not stated): 0.038%. The result for `COc1ccc2c3c([nH]c2c1)[C@@H](CO)N(C(=O)Nc1ccc(F)cc1)CC31CN(S(C)(=O)=O)C1` reads -10.4%.

Turning to `CCS(=O)(=O)N1CC2(CN(Cc3ccccc3)[C@@H](CO)c3c2c2ccc(OC)cc2n3C)C1`, the inhibition is -9.3%. Next, `CN1c2ccc(Br)cc2[C@@H]2[C@@H](CCN2C(=O)C2CCCC2)[C@H]1CO`: 1.06%; `CO[C@@H]1CN(C)C(=O)c2cc(NS(C)(=O)=O)ccc2OC[C@@H](C)N(C(=O)C2CCC2)C[C@@H]1C`: -11.1%; `COc1cccc(CNC(=O)C[C@@H]2CC[C@@H]3[C@H](COc4ccc(NC(C)=O)cc4C(=O)N3C)O2)c1`: 18.5%. Next, `Cc1cc(=O)cc(C)n1-c1ccc(Cl)c(Cl)c1`: 5.96%. Take `C[C@H]1CN([C@@H](C)CO)C(=O)c2cc(C3=CCCCC3)cnc2O[C@@H]1CN(C)C(=O)c1ccc(F)cc1`: the inhibition was 2.17%.

`Clc1ccc(-c2cc(-c3ccccn3)on2)c(Cl)c1`: the inhibition is 80% (active).

For the compound `Cc1ccc2oc(=O)c3cnn(CC(=O)N4CCCCCC4)c3c2c1`, the inhibition was 15.6%. Turning to `O=C(CCCc1ccccc1)NCc1ccccc1`, the inhibition was -36.7%. Next, `Cc1ccc2oc(=O)c3cnn(CC(=O)N(Cc4ccco4)C4CCCCC4)c3c2c1`: 64.3% (active). Next, `CCOC(=O)C(=Cc1ccccc1)C(=O)c1ccccc1`: 90.8% (active); `O=C(Nc1nc2ccccc2s1)c1ccc2c(c1)OCO2`: 79.6% (active). Regarding `C[C@H]1CN([C@@H](C)CO)C(=O)c2ccccc2-c2ccccc2CO[C@H]1CN(C)S(=O)(=O)c1cccc(C#N)c1`, the inhibition is -1.55%. Next, `O=C(Cc1cccnc1)N1CC(=O)N2[C@H](CO)[C@H](c3ccc(C#CC4CCCC4)cc3)[C@@H]2C1`: -25.4%; `COc1cccc(/C=N/Nc2cc(C)nc(-c3ccccc3O)n2)c1O`: 90.5% (active); `Cc1noc(C)c1NC(=O)N(C)C[C@H]1Oc2ccc(NS(=O)(=O)c3ccc(F)cc3)cc2C(=O)N([C@@H](C)CO)C[C@H]1C`: -0.097%. The result for `COc1ccc(-c2onc3ccc(C(C)=O)cc23)cc1` reads -9.6%; that for `O=C(C[C@H]1C=C[C@H](NC(=O)Cc2ccccn2)[C@@H](CO)O1)NCCc1ccccc1`, 12.4%. Next, `C[C@@H]1CN([C@@H](C)CO)S(=O)(=O)c2ccc(Br)cc2O[C@@H]1CN(C)C(=O)C1CCCCC1`: -1.83%; `CCOc1ccc(NC(=O)C(C)N2C(=O)c3ccccc3C2=O)cc1` (configuration not stated): -1.28%. As for `C[C@@H]1CN([C@H](C)CO)C(=O)c2cc(NC(=O)CCCCCC(=O)Nc3ccccc3N)ccc2O[C@H]1CN(C)Cc1ccncc1`, the inhibition was -8.39%. As for `COc1ccc(S(=O)(=O)N(C)C[C@@H]2Oc3c(NS(=O)(=O)c4ccccc4)cccc3C(=O)N([C@@H](C)CO)C[C@@H]2C)cc1`, the inhibition was -7.82%.

For the compound `O=C(CCc1ccccc1F)N1CCN(c2ccccc2)CC1`, the inhibition was -17%. The result for `C[C@@H]1CCCCO[C@H](CN(C)C(=O)NC2CCCCC2)[C@@H](C)CN([C@H](C)CO)C(=O)c2cc(NS(=O)(=O)c3ccc(F)cc3)ccc2O1` reads -5.15%; that for `CCC(=O)Nc1ccc2c(c1)OC[C@H](C)N(CC1CCCCC1)C[C@@H](C)[C@H](OC)CN(C)C2=O`, 4.64%; that for `CCCNC(=O)C[C@@H]1CC[C@H]2[C@H](COc3ccc(NC(=O)c4ccc(Cl)cc4)cc3C(=O)N2C)O1`, -13.7%.

The values above are taken from PubChem BioAssay AID720647 (Broad Institute, 2013).
